In the library only some 1.6% were active in any assay of this set; here they are far more common.
KCNQ2 enhance: potentiators of rat KCNQ2 potassium channel; Potassium voltage-gated channel subfamily KQT member 2 (Rattus norvegicus), O88943; CHO-K1 KCNQ2, FluxOR thallium flux fluorescence; stronger effect = higher value; B-score at 10 µM; hit rate 0.54% among 310,000;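 active = fluorescence ratio B-score at least 3 SD of library B-scores, with initial fluorescence B-score within 3 of them, cut at about 5.3 in these data; same plate scores as AID 2156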;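 note: B-score of peak minus minimum over baseline fluorescence ratio after K+ and Tl+ stimulus; positive B-score means potentiation of KCNQ2 with more thallium influx and brighter signal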
Target sequence (O88943 whole entry, looked up): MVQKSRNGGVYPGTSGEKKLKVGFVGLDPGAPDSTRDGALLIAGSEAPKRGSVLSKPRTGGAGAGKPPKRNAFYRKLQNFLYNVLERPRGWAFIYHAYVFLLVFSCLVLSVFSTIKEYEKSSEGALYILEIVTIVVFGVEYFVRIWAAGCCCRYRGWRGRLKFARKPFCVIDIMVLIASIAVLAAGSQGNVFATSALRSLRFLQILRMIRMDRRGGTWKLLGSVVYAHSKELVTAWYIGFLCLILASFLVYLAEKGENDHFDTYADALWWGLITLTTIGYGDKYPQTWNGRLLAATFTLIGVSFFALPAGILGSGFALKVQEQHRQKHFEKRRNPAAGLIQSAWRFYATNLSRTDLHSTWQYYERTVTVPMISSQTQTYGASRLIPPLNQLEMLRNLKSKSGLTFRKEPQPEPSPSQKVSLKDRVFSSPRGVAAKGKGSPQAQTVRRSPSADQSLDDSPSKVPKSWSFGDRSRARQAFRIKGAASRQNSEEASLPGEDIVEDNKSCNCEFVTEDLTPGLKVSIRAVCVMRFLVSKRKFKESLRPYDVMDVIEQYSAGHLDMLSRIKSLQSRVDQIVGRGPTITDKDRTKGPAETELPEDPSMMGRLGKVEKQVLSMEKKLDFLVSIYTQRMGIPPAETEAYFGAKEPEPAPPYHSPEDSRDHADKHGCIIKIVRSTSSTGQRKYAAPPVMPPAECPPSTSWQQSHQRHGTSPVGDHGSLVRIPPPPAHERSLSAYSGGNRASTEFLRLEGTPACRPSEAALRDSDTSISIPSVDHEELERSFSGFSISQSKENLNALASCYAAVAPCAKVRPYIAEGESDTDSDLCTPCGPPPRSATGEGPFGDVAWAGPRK
KCNQ2 block: rat KCNQ2 potassium channel inhibitors, primary screen, cell-based, CHO-K1, FluxOR thallium flux, B-score | Potassium voltage-gated channel subfamily KQT member 2 (Rattus norvegicus), O88943 | 20 min; stronger effect = lower value | B-score at 10 µM | hit rate 1.1% among 310,000;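 active = fluorescence ratio B-score at most minus 3 library SDs, with starting brightness B-score within 2 library SDs, cut at about -5.5 in these data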
Kir21 conf inh: mouse Kir2.1 channel blockers, retest, confirmation, cell-based, FluxOR thallium flux, duplicate; hit rate 41% among 2,300; shares compounds with KCNQ2 enhance; Kir2.1-expressing cells, FluxOR thallium flux fluorescence; stronger effect = lower value; AID 2032, 2009; Tl flux remaining, % of negative control (stronger effect = lower value), % at 10 µM;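 active = Primary-screen hit whose thallium flux fell at least 3 control SD below untreated wells in both duplicates, with normal baseline fluorescence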;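 note: 0% = blank wells without stimulus and 100% = stimulated no-compound controls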
HEK293 ctr: counter-screen for Kir2.1 inhibitors: effect in parental HEK293 cells; shares compounds with KCNQ2 enhance; FluxOR thallium flux fluorescence; 0% = unstimulated blank wells; FluxOR signal as % of negative control (100 = no effect), % at 10 µM; hit rate 19% among 2,300;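 active = dye signal at least 3 control SD above or below untreated wells in both duplicates, raw fluorescence within 3, either direction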;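 note: percent is based on the flux ratio of peak minus minimum fluorescence over baseline F0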
CHO-K1 ctr: nonspecific thallium flux increase in parental CHO-K1, confirmation, counter-screen for KCNQ2 potentiator project, cell-based, FluxOR thallium flux, duplicate. shares compounds with KCNQ2 enhance. parental CHO-K1 cells, FluxOR thallium flux fluorescence; zero = vehicle mean+3SD, 100% = vehicle-minus-blank window. activity increase over 3SD of controls, % at 10 µM. hit rate 43% among 1,200;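 active = signal rise of at least 3 SD above the untreated control mean, in both duplicate wells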;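 note: counter screen of KCNQ2 potentiator hits so any rise reflects channel-independent effects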
KCNQ1 sel pot: human KCNQ1 channel potentiation off-target, confirmation, selectivity assay for KCNQ2 potentiator project, cell-based, CHO, FluxOR thallium flux | shares compounds with KCNQ2 enhance | CHO KCNQ1 stable, FluxOR thallium flux fluorescence; beyond 3SD, as % of vehicle-control signal | activation over 3SD threshold, % at 10 µM | hit rate 28% among 1,200 | AID 2283, 2010;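 active = fluorescence ratio rise of at least 3 SD of vehicle wells above their mean, in both replicate wells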;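 note: 0% = vehicle mean plus 3 SD and 100% = vehicle minus unstimulated blank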
KCNQ2 pot conf: rat KCNQ2 channel potentiators, confirmation, cell-based, CHO, FluxOR thallium flux, duplicate; AID 2287, 2010; hit rate 68% among 1,200; CHO-KCNQ2 cells, FluxOR thallium flux fluorescence; potentiation, less the hit threshold, % at 10 µM; shares compounds with KCNQ2 enhance;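 active = fluorescence ratio rising 3 SD or more over the vehicle control mean in both replicates, plus primary screen hit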;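 note: peak minus minimum thallium fluorescence divided by baseline after K/Tl stimulus; 0% = vehicle mean plus 3 SD and 100% = vehicle minus unstimulated blank difference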
Kir21 spec: mouse Kir2.1 channel activation off-target, confirmation, selectivity assay for KCNQ2 potentiator project, cell-based, HEK293, FluxOR thallium flux; hit rate 2% among 1,200; shares compounds with KCNQ2 enhance; activity over 3SD threshold, % at 10 µM; HEK293 Kir2.1, FluxOR thallium flux fluorescence;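 active = fluorescence ratio rise of at least 3 SD above the vehicle-control mean, seen in both replicates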;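 note: 0% = vehicle mean plus 3 SD and 100% = vehicle minus no-stimulus blank window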
KCNQ2 W236L MoA: potentiators of retigabine-insensitive KCNQ2 W236L, mechanism study for KCNQ2 potentiator project, cell-based, rat KCNQ2 W236L, CHO, automated patch clamp. shares compounds with KCNQ2 enhance. current increase over 3SD of negative controls (%), stronger effect = higher value, % at 25 µM. AID 2558, 2010. automated patch clamp current. hit rate 10% among 940;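 active = current increase at least 3 SD of the untreated controls above them in both duplicate recordings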
* marks the source's active call; other numbers are inactive results; i = inactive; . = not tested or not shown.

SMILES	KCNQ2 enhance	KCNQ2 block	Kir21 conf inh	HEK293 ctr	others
CCc1ccc(CN2CCN(Cc3ccc(SC)cc3)CC2)cc1	.	i	27.0%*	i
c1ccc(CNc2c3c(nc4ccccc24)CCC3)cc1	0.24	i	i	i
Fc1ccc(C(OCCN2CCCC2)c2ccc(Br)cc2)cc1 (centres undefined)	.	i	45.0%*	i
O=c1[nH]sc2cc(F)ccc12	6.9*	i	.	.	CHO-K1 ctr=-6.7;KCNQ1 sel pot=-16.4;KCNQ2 pot conf=0.2*;Kir21 spec=-56.3;KCNQ2 W236L MoA=55.8%*
Cc1nc2ccccc2c(=O)n1/N=C/c1cc(Br)cc(Br)c1O	8.05*	i	i	i	CHO-K1 ctr=11.1*;KCNQ1 sel pot=-15.3;KCNQ2 pot conf=-25.7;Kir21 spec=-33.2
CN1CC(C(=O)c2cccc(C(F)(F)F)c2)C(c2ccc(Cl)cc2)C1 (centres undefined)	.	i	41.5%*	59.0%*
Fc1ccc(C(OCCN2CCCC2)c2ccc(F)cc2)cc1	2.49	i	.	.
CN(C)CCN(C(=O)COc1ccc(Cl)cc1)c1nc2cc3c(cc2s1)OCO3	.	i	.	.
O=C(N/N=C/C1C(=O)NC(=S)N(c2ccccc2)C1=O)c1cc(Br)c(O)c(Br)c1 (centres undefined)	.	i	.	.
CCN1C[C@]2(CO)CC[C@H](OC)[C@@]34C5C[C@H]6[C@H](OC)C5[C@](O)(C[C@H]6OC)[C@@](O)(C(OC)C23)[C@@H]14 (some centres undefined)	1.2	i	.	.
COc1c(C=C2C(=O)NC(=O)NC2=O)c(CCN(C)C(=O)c2ccccc2)cc2c1OCO2	.	i	.	.
CN1CCN(c2nc3c(c(=O)[nH]2)CCC3)CC1	.	i	.	.
CCCCn1c(=O)c(C(=O)NCc2ccccc2OC)c(O)c2ccccc21	-6.22	-6.22*	.	.
CCCCCSc1cc(O)c(C(CNC)C(C)C)cc1OC (centres undefined)	0.41	i	.	.
CSc1ncc(CN2CCCC(C(=O)c3cccc(Cl)c3)C2)cn1 (centres undefined)	1	i	.	.
O=P(Oc1ccccc1)(Oc1ccccc1)c1ccccc1	.	i	60.0%*	i
COc1ccc(C(=O)NC(=S)N2C[C@H]3C[C@H](C2)c2cccc(=O)n2C3)cc1	0.12	i	.	.
CC(C)C(C)(NC(=O)c1cccn(Cc2ccc3c(c2)OC(F)(F)O3)c1=O)C(N)=O (centres undefined)	.	i	.	.
CCN(CC)c1ccc(CC2C(=O)N(C)C(=O)N(C)C2=O)cc1	.	i	.	.
CCCCCCC(Cl)(Cn1ccnc1)c1ccccc1 (centres undefined)	.	i	.	.
CCN1CCN(Cc2ccc(C)cc2)CC1	1.27	i	.	.
CN(C)c1ccc(/C=C/C=C/c2sc3ccccc3[n+]2C)cc1	0.07	i	.	.
Oc1cc(Cl)ccc1Oc1ccc(Cl)cc1Cl	.	i	.	.
CCC(=O)c1cn(Cc2ccccc2)c2ccccc12	2.15	i	.	.
Cc1nc2ccc(Cl)cc2c(=O)n1-c1cccc(Cl)c1	.	i	.	.
SMILES	KCNQ2 enhance	KCNQ2 block	Kir21 conf inh	HEK293 ctr	others
Oc1ccc(C2NCc3ccccc3-n3cccc32)cc1Cl (centres undefined)	0.53	i	59.0%*	i
CCc1nc2ccc(Br)cc2c(=O)n1-c1ccccc1C(F)(F)F	.	i	.	.
CC(=O)CC(=O)C1C(=O)N(C)C(=O)N(C)C1=O	.	i	.	.
O=P(Oc1ccccc1)(Oc1ccccc1)C(O)c1ccccc1 (centres undefined)	.	i	.	.
CC(NCc1ccc(Cl)cc1Cl)C(O)c1ccccc1 (centres undefined)	.	i	15.5%*	i
CCOc1ccc(-c2cc(C)[n+](CCO)c(-c3ccc(OCC)cc3)c2)cc1	0.49	i	.	.
CC(NCc1ccc(Cl)cc1)C(O)c1ccccc1 (centres undefined)	.	i	21.5%*	73.0%*
CN1CC(C(=O)c2ccc([N+](=O)[O-])cc2)C(c2ccc(Cl)cc2)C1 (centres undefined)	.	i	.	.
Cc1ccc(CN2CCN(Cc3ccccc3F)CC2)cc1	0.52	i	42.5%*	i
COc1cccc(C(=O)C2CN(C)CC2c2ccc(Cl)cc2)c1 (centres undefined)	.	i	37.5%*	i
Oc1ccc(CC2(N3CCCC3)CCCCC2)cc1	.	i	.	.
CC(NCc1cccc(Cl)c1Cl)C(O)c1ccccc1 (centres undefined)	.	i	.	.
